EBV LMP1 NFkB: EBV LMP1-driven NF-kappaB luciferase reporter inhibitors, primary screen, cell-based, luminescence, single point; LMP1-induced NF-kappaB luciferase reporter cells; inhibition, % at 12.5 µM; 350,000 compounds, 0.69% hits; in the data active = inhibition above about 41%; inconclusive = no clear call, values can overlap the other calls;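 note: 0% = neutral control wells and 100% = reference inhibitor control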
KKLEB cytotox: cytotoxicity in KKLEB CF airway cells, primary screen, cytotoxicity control for CF NF-kB inhibitor project, cell-based, uHTS, fluorescence assay plates; KKLEB CF airway cells viability, ATPlite luminescence, overnight; stronger effect = lower value; cells stimulated with P. aeruginosa culture filtrate; activity change (cytotoxicity), % at 5 µM; 360,000 compounds, 0.36% hits;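 active = corrected activity change at or below -50% at 5 µM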
CF NFkB inh: inhibitors of PAF-induced NF-kB signaling, primary screen, cell-based, GFP fluorescence, uHTS | AID 588850, 2011 | 360,000 compounds, 0.86% hits | inhibition, % at 5 µM | KKLEB NF-kB-GFP reporter, GFP fluorescence overnight;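 active = at least 50% inhibition at 5 µM, scaled per plate between neutral and stimulator controls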;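 note: PAF is a Pseudomonas aeruginosa culture filtrate used as stimulus; plate controls were PAF-stimulated DMSO wells for no effect and unstimulated DMSO wells for full effect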
Peg3 promoter: Peg3 promoter-driven luciferase inhibitors, primary screen, cell-based, HeLa, luciferase luminescence. HeLa PEG-Prom luciferase reporter, overnight. inhibition, % at 20 µM. 360,000 compounds, 1.7% hits. AID 588405, 2011;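 active = inhibition of at least 50% at 20 µM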
TRPM1 prom inh: inhibitors of MITF-dependent TRPM1 promoter reporter, primary screen, cell-based, SK-MEL-5, single point, luciferase. SK-MEL-5 TRPM1 promoter luciferase, 24 h. inhibition, % at 12.5 µM. 330,000 compounds, 0.83% hits;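 active = mean inhibition across replicates of 60% or more, whatever share of single replicates reaches that level; inconclusive = some that reach 60%, reason not given; inactive = mean inhibition across replicates below 60%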
HIF-2a inh: HIF-2a reporter inhibitors, primary screen, luminescence, 786-0 RCC cells | 360,000 compounds, 0.72% hits | inhibition, % at 18.8 µM | 786-0 RCC cells HIF-2a reporter, luciferase luminescence, overnight;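 active = inhibition of the luminescence signal of 40% or more relative to plate controls, in a single-dose primary screen at 18.75 µM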
Active calls of the source: *; ? = inconclusive; . = not tested or not shown. A selection: hits, their analogues and other compounds. The true share with any hit is near 3%.

SMILES	EBV LMP1 NFkB	KKLEB cytotox	CF NFkB inh	Peg3 promoter	TRPM1 prom inh	HIF-2a inh
COCc1cccc(-c2csc(C(O)c3cccc(OC)c3)n2)c1 (stereo not drawn)	.	-7	3	-13	.	-30
NC1=NC(=O)NC1(c1ccccc1)c1ccccc1	48*	22	2	3	8	12
COc1cc(/C=C(/C#N)c2nc3ccccc3[nH]2)ccc1OCC(=O)Nc1ccccc1C	-13	3	-21	104*	5	14
CCN1Cc2c(/C=C/c3ccccc3)nc3ccc(OC)cc3c2N(c2cccc(Cl)c2)C1	-87	-17	-7	101*	50	17
Cc1nc(N)nc(N)c1-c1ccc(Cl)c(Cl)c1	20	-10	10	23	38	22
COc1ccc2nc3n(c(=O)c2c1)-c1ccc(Cl)cc1C(=O)NC3Cc1ccc(O)cc1 (stereo not drawn)	-8	4	-10	5	1	10
COC(=O)C[C@H]1C=C[C@@H](NC(=O)C2CC2)[C@@H](CO)O1	.	.	.	.	.	6
CCC1CCCCN1CCCNC(=O)c1cn(CC)c2ccc(S(=O)(=O)N3CCc4ccccc4C3)cc2c1=O (stereo not drawn)	-5	3	4	77*	6	17
Cc1ccc(C(=O)/C=C/C(=O)c2ccc(C)cc2)cc1	45*	-67*	78*	112*	50	-34
CC(=O)C1CCC2C3CCC4=CC(=O)CCC4(C)C3(F)C(O)CC12C (stereo not drawn)	2	-3	61*	10	14	15
Cc1cc2nc3ccc(=[N+](C)C)cc-3sc2cc1N	?	28	52*	-34	96*	-142
O=C(COC(=O)C1COc2ccccc2O1)c1ccccc1 (stereo not drawn)	-6	-4	-11	22	.	11
CCCNC(=O)C1(C)CCCN(Cc2cccs2)C1 (stereo not drawn)	.	8	27	14	.	3
COCCCN1C(=O)C(CC(=O)NCC2CCCCC2)CC(C(=O)N(C)C)=C1C (stereo not drawn)	-5	28	-27	0	.	4
CC1CCN(Cc2c(C(=O)N/N=C/c3cc(Cl)ccc3O)nnn2-c2nonc2N)CC1	35	-11	33	76*	35	8
O=C1c2ccccc2-c2nc3ccccc3nc21	-3	16	-30	-215	-31	-258
COc1ccc(-n2nc(C(=O)c3cccs3)cc(-c3nc4ccccc4[nH]3)c2=N)cc1	59*	-13	-59	87*	59	16
O=C(/C=C\Nc1ccccc1Br)c1ccc2c(c1)OCO2	13	-75*	-7	-32	44	-28
O=C(Nc1ccccc1)C1=C[C@@H](c2csc3ccccc23)C[C@@H](OCc2ccc(CO)cc2)O1	-21	-2	1	17	16	9
CCC(=O)N1Cc2cc(C(=O)Nc3nccs3)nc(-c3cccc(-c4ccccc4OC)c3)c2[C@@H]1CCO	.	.	.	.	.	-30
Cc1cc(C(=O)CN2C(=O)NC(C)(c3ccccc3)C2=O)c(C)n1CC1CCCO1 (stereo not drawn)	-7	6	16	-8	-2	-3
COc1ccc(N(C)S(=O)(=O)c2cccc(C(=O)Nc3nc4ccccc4[nH]3)c2)cc1	9	1	-8	13	1	-42
CCN(CC)CCN1C(=O)c2cccc3cc(N)cc(c23)C1=O	-19	-8	-72	51*	8	25
Nc1ccc(OCc2ccccc2)cc1[N+](=O)[O-]	-10	25	-19	-117	-14	-191
O=C(CCCN1C(=O)/C(=C\c2cccs2)SC1=S)Nc1cc([N+](=O)[O-])ccc1O	4	-14	53*	40	-10	7
O=C(Nc1ccccn1)c1cc(-c2cccnc2)nc2ccc(Br)cc12	2	7	-15	56*	?	1
C[C@@H]1CN([C@H](C)CO)S(=O)(=O)c2ccc(Br)cc2O[C@@H]1CN(C)C(=O)NC1CCCC1	-3	4	2	4	.	12
CCOc1cc(/C=C2/NC(=S)NC2=O)ccc1OCc1ccc([N+](=O)[O-])cc1	-1	-33	26	51*	63*	14

Compound activity from PubChem BioAssay.
